# According to the supplement of paper PMC10849652:
# Of roughly 7,900 targets only a part is listed; those with a hit were picked by preference. About 0.6% of all pairs of compound and target were hits.
# Compound: CC1=C(C=C(C=C1)NC(=O)C2=CC(=CC=C2)N(C)C)NC(=O)C3=CC=C(C=C3)O
# Test: log2 fold change, soluble protein after heating vs DMSO (PISA); higher = thermal stabilisation; K562 cells, 10 uM, 30 min; active = over 0.2 and 3.5 SD of the protein, either way, in both replicates (recomputed)
# In short: (§1)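 For each measurement, 10 μM compound was applied for 30 min to K562 cells at 2×10^6 cells/mL. Aliquots were heated for 3 min across 48°C-58°C, pooled, and extracted in PBS with 0.5% NP-40 at 4°C; the supernatant after 21,000xg for 90 min was soluble protein. This was quantified by TMTpro 16plex LC-MS/MS with channel sums equalised, and thermal stability was reported relative to control samples from duplicates, on a log2 fold-change scale.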
# Sequence of UniProt Q9NRY5 (Q9NRY5 whole entry, looked up): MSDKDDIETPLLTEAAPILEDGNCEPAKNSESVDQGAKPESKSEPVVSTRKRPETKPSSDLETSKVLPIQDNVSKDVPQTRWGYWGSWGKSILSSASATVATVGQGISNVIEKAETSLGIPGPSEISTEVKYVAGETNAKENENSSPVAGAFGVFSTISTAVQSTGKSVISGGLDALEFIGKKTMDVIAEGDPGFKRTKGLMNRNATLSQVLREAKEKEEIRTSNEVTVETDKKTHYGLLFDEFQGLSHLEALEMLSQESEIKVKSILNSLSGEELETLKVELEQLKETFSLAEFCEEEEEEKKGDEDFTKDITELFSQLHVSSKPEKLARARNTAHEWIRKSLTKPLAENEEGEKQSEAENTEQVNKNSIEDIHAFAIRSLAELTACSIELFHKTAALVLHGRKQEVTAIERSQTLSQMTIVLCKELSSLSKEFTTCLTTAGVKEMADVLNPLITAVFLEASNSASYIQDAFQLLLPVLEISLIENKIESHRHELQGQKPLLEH
# Sequence of UniProt P09668 (P09668 whole entry, looked up): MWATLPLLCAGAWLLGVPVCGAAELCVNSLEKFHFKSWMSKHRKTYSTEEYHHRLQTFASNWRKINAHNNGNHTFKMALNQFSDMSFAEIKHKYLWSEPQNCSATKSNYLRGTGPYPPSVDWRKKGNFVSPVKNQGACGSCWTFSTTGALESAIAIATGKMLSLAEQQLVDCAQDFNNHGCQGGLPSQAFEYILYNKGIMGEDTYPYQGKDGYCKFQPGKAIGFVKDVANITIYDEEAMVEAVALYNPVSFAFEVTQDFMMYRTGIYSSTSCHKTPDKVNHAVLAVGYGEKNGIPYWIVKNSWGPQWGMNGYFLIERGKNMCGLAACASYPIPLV
# Sequence of UniProt Q16254 (Q16254 whole entry, looked up): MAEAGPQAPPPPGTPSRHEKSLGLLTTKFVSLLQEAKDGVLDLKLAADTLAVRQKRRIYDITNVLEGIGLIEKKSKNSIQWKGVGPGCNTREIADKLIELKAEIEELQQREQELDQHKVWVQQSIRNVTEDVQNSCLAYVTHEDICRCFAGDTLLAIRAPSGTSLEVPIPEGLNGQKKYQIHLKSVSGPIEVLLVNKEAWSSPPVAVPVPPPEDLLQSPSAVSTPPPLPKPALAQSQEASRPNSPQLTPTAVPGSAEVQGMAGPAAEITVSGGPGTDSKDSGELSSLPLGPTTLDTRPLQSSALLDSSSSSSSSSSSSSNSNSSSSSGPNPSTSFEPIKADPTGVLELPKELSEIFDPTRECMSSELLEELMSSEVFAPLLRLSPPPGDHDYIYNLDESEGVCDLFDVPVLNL
# Sequence of UniProt P24534 (P24534 whole entry, looked up): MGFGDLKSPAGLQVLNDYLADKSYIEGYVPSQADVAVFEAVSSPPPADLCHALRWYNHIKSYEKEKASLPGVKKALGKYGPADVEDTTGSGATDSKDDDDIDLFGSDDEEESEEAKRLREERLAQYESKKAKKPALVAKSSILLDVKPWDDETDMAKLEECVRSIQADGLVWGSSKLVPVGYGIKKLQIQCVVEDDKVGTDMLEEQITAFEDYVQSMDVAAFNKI
# Sequence of UniProt Q96KP1 (Q96KP1 whole entry, looked up): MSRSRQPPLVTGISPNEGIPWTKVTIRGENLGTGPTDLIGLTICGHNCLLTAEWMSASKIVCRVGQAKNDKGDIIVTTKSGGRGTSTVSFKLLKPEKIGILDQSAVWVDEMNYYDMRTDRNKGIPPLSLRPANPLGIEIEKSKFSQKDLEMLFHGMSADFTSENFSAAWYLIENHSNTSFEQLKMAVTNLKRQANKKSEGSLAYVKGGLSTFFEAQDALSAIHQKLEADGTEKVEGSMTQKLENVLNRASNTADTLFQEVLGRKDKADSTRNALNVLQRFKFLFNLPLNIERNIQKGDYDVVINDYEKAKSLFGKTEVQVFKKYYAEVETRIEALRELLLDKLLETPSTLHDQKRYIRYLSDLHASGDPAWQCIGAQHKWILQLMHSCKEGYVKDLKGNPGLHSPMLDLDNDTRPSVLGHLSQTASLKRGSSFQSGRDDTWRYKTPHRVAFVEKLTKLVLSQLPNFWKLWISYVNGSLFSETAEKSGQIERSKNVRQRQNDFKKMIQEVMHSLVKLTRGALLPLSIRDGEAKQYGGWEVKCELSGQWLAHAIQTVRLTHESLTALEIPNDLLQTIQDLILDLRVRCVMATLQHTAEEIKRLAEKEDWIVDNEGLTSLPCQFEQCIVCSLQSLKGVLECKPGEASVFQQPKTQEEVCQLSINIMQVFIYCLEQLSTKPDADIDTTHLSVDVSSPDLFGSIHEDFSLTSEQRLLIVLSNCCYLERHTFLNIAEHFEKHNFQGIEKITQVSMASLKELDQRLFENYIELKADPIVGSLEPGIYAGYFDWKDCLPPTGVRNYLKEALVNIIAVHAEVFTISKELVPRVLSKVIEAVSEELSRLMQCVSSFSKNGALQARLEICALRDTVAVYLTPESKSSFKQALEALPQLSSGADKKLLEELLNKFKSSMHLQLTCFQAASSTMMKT
# Sequence of UniProt Q8N3D4 (Q8N3D4 whole entry, looked up): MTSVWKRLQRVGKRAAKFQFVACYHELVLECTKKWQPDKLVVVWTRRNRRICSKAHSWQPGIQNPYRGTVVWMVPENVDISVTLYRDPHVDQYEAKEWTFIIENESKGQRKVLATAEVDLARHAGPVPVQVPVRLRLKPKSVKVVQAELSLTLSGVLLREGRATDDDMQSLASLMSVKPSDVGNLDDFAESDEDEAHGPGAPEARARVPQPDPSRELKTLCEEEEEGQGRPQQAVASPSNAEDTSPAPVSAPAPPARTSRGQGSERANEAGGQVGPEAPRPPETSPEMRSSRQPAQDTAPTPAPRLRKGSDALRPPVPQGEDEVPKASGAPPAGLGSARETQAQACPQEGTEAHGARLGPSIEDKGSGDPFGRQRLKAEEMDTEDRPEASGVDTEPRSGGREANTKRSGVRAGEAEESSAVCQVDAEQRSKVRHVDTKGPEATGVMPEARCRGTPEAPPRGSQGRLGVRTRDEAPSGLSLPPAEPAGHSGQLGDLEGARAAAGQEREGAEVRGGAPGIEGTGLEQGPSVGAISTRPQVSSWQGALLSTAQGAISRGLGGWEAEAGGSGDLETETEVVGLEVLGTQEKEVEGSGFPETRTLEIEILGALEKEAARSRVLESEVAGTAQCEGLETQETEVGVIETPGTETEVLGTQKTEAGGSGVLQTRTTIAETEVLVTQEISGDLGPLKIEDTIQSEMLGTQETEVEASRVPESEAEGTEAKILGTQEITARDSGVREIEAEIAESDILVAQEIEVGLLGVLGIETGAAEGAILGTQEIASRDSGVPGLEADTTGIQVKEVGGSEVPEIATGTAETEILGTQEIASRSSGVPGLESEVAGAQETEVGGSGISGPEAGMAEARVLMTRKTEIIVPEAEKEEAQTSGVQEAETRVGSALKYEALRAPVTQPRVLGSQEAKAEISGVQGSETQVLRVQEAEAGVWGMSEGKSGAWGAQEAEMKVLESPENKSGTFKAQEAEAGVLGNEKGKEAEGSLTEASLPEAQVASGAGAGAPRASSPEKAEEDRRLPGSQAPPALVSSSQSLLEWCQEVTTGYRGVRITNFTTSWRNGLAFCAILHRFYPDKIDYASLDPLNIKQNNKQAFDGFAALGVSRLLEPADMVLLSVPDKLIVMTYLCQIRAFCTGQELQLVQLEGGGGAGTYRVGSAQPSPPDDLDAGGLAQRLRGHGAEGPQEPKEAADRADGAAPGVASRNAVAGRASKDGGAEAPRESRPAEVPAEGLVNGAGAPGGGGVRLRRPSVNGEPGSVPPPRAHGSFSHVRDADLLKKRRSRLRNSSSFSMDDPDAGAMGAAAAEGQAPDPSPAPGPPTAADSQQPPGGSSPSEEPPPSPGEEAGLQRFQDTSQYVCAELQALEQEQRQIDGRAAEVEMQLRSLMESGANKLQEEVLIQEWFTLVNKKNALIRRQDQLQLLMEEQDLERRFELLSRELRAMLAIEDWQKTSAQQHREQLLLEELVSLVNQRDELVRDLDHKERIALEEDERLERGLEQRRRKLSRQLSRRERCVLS
# Sequence of UniProt Q99848 (Q99848 whole entry, looked up): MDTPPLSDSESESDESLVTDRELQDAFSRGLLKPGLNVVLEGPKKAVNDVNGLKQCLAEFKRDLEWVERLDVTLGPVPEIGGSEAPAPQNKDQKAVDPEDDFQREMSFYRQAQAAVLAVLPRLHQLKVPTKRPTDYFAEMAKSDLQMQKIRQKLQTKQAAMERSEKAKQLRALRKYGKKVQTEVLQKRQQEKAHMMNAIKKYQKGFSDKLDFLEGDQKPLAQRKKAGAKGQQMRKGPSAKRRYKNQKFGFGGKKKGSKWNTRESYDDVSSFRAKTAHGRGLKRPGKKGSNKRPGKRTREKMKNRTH
# Sequence of UniProt Q96LJ7 (Q96LJ7 whole entry, looked up): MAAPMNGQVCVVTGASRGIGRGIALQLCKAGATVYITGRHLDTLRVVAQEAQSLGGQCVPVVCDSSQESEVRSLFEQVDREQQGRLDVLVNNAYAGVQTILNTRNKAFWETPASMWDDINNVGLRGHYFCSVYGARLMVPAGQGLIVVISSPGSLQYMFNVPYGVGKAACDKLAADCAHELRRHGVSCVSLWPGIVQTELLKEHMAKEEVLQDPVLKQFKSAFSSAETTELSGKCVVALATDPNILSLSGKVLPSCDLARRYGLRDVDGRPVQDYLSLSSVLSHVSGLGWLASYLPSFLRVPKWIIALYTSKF
# Sequence of UniProt Q96EV8 (Q96EV8 whole entry, looked up): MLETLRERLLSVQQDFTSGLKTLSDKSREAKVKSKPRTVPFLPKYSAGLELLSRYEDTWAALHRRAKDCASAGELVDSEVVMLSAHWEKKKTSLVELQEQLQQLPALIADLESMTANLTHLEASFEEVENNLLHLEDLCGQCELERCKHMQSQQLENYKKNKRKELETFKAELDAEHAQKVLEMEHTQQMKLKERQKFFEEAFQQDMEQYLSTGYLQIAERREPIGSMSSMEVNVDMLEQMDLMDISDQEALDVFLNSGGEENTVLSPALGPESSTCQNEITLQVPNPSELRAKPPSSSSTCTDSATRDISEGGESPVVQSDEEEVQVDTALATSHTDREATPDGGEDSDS
row,Target,log2 fold change
1,FAM3A (UniProt P98173),0.012 (inactive)
2,CTSZ (UniProt Q9UBR2),-0.004 (inactive)
3,DMXL1 (UniProt Q9Y485),-0.004 (inactive)
4,EXTL2 (UniProt Q9UBQ6),-0.003 (inactive)
5,CUEDC2 (UniProt Q9H467),-0.043 (inactive)
6,CYFIP1 (UniProt Q7L576),0.005 (inactive)
7,ECH1 (UniProt Q13011),-0.027 (inactive)
8,FAM114A2 (UniProt Q9NRY5),0.03 (inactive)
9,EFCAB14 (UniProt O75071),0.061 (inactive)
10,DDX46 (UniProt Q7L014),-0.117 (inactive)
11,FAM177A1 isoform 2 (UniProt Q8N128),0.152 (inactive)
12,DPH5 isoform 5 (UniProt Q9H2P9),-0.01 (inactive)
13,DNAJB12 (UniProt Q9NXW2),-0.017 (inactive)
14,EXOC4 (UniProt Q96A65),0.029 (inactive)
15,DTNBP1 (UniProt Q96EV8),0.006 (inactive)
16,DYNC1LI2 (UniProt O43237),-0.093 (inactive)
17,EBNA1BP2 (UniProt Q99848),-0.033 (inactive)
18,EEF1B2 (UniProt P24534),-0.025 (inactive)
19,DCUN1D1 (UniProt Q96GG9),-0.077 (inactive)
20,DLD (UniProt P09622),0.025 (inactive)

row,Target,log2 fold change
1,DNAJC7 (UniProt Q99615),-0.037 (inactive)
2,DCAF6 isoform 3 (UniProt Q58WW2),-0.035 (inactive)
3,FAM50A (UniProt Q14320),-0.059 (inactive)
4,CTSH (UniProt P09668),0.066 (inactive)
5,E2F4 (UniProt Q16254),0.011 (inactive)
6,DCP2 (UniProt Q8IU60),-0.006 (inactive)
7,DTYMK (UniProt P23919),0.05 (inactive)
8,EOGT (UniProt Q5NDL2),-0.073 (inactive)
9,DCTPP1 (UniProt Q9H773),-0.078 (inactive)
10,DHPS (UniProt P49366),0.016 (inactive)
11,DHRS1 (UniProt Q96LJ7),-0.143 (inactive)
12,EXOC2 (UniProt Q96KP1),-0.017 (inactive)
13,DMAC1 (UniProt Q96GE9),0.041 (inactive)
14,FAAP100 (UniProt Q0VG06),-0.001 (inactive)
15,DNAH5 (UniProt Q8TE73),0 (inactive)
16,ERCC6 (UniProt Q03468),-0.038 (inactive)
17,ERLIN2 (UniProt O94905),-0.024 (inactive)
18,DAG1 (UniProt Q14118),-0.019 (inactive)
19,EHBP1L1 (UniProt Q8N3D4),-0.02 (inactive)

# Compound: CC1=CC=C(C=C1)SC2=C3C=C(SC3=CN=C2)C(=O)N
# Test: as above
# In short: as §1
row,Target,log2 fold change
1,FAM3A (UniProt P98173),-0.005 (inactive)
2,CTSZ (UniProt Q9UBR2),0.025 (inactive)
3,DMXL1 (UniProt Q9Y485),0.025 (inactive)
4,EXTL2 (UniProt Q9UBQ6),-0.017 (inactive)
5,CUEDC2 (UniProt Q9H467),-0.001 (inactive)
6,CYFIP1 (UniProt Q7L576),0.017 (inactive)
7,ECH1 (UniProt Q13011),0.044 (inactive)
8,FAM114A2 (UniProt Q9NRY5),0.038 (inactive)
9,EFCAB14 (UniProt O75071),0.022 (inactive)
10,DDX46 (UniProt Q7L014),0 (inactive)
11,FAM177A1 isoform 2 (UniProt Q8N128),0.101 (inactive)
12,DPH5 isoform 5 (UniProt Q9H2P9),0.046 (inactive)
13,DNAJB12 (UniProt Q9NXW2),-0.002 (inactive)
14,EXOC4 (UniProt Q96A65),0.021 (inactive)
15,DTNBP1 (UniProt Q96EV8),0.001 (inactive)
16,DYNC1LI2 (UniProt O43237),-0.049 (inactive)
17,EBNA1BP2 (UniProt Q99848),-0.07 (inactive)
18,EEF1B2 (UniProt P24534),-0.007 (inactive)
19,DCUN1D1 (UniProt Q96GG9),0.022 (inactive)
20,DLD (UniProt P09622),0.008 (inactive)

row,Target,log2 fold change
1,DNAJC7 (UniProt Q99615),0.029 (inactive)
2,DCAF6 isoform 3 (UniProt Q58WW2),-0.034 (inactive)
3,FAM50A (UniProt Q14320),0.019 (inactive)
4,CTSH (UniProt P09668),0.013 (inactive)
5,E2F4 (UniProt Q16254),0.087 (inactive)
6,DCP2 (UniProt Q8IU60),0.016 (inactive)
7,DTYMK (UniProt P23919),0 (inactive)
8,EOGT (UniProt Q5NDL2),-0.088 (inactive)
9,DCTPP1 (UniProt Q9H773),0.009 (inactive)
10,DHPS (UniProt P49366),0.034 (inactive)
11,DHRS1 (UniProt Q96LJ7),-0.166 (inactive)
12,EXOC2 (UniProt Q96KP1),0.051 (inactive)
13,DMAC1 (UniProt Q96GE9),0.116 (inactive)
14,FAAP100 (UniProt Q0VG06),-0.039 (inactive)
15,DNAH5 (UniProt Q8TE73),0.431 (active)
16,ERCC6 (UniProt Q03468),0.005 (inactive)
17,ERLIN2 (UniProt O94905),0.009 (inactive)
18,DAG1 (UniProt Q14118),-0.013 (inactive)
19,EHBP1L1 (UniProt Q8N3D4),-0.003 (inactive)
